In PubChem BioAssay (NCI) one finds growth data, which are given here for 20 molecules.

Common to all, as to experiment: NCI-60 one-dose screen, 48 h (100 = growth as untreated, 0 = no growth, -100 = all killed)
Holding throughout (conditions): 10 µM unless noted

Assay [1] deals with NCI-H23 lung.
For assay [2], the system named is NCI-H226 lung.
Assay [3] concerns NCI-H322M lung.
Assay [4] concerns HOP-62 NSCLC.
Assay [5] relates to HOP-92 NSCLC.
Assay [6] relates to NCI-H522 lung.
For assay [7], the system named is A549/ATCC NSCLC.
In assay [8] the test system is 786-0 renal.
In assay [9] the test system is COLO 205 colon.

The panel holds about 83,000 compounds, 20% with a hit somewhere; the sample as a whole holds those more often.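 Assay: single dose, 48 h. Readout: percent growth (0 = no net growth; negative = cell death). Active: <10.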 Unmarked numbers belong to inactive results. Calls of active or inactive are those of the source.

Turning to `CN1CCN(Cc2ccc3c(NNC(=O)c4ccccc4)nc4cc(F)ccc4n23)CC1`, the growth in assay [1] is 29.9%; in assay [2] it was 12.6%; in assay [3], 28.2%; in [4], 24.1%; in assay [5], 50.7%; in assay [6], 28%. Also, the values for the growth in [7], in assay [8] and in [9] were 14.8%, 26.4% and 19.5%, respectively.
As to `CO[C@H]1/C=C(/C)CCC[C@H](C)[C@H](O)[C@@H](C)C(=O)C(C)(C)[C@@H](O)CC(=O)O[C@@H]1/C(C)=C/c1csc(C)n1`, the growth in [1] was 34.7%; in assay [2], 50.3%; in [3], 12.8%; in [4], 29.4%; in assay [5], 66.6%; in assay [6], -29.1% (active). In addition, the results for the growth in assay [7], in assay [8] and in assay [9] were 17.5%, 57.1% and -53% (active), respectively.
For the molecule `Nc1ncnc2c1N=C(c1ccc3c(c1)OCO3)CC(c1ccc([N+](=O)[O-])cc1)N2` (stereo not drawn), the growth in assay [1] was 74.7%; in assay [2], 83%; in [3], 90.5%; in assay [4], 66.9%; in assay [5], 41.9%; in assay [6], 95.3%. The growth is 58.7% in assay [7], 51.8% in assay [8] and 97.6% in assay [9].
As to `Nc1nc2c([nH]1)c1[nH]c3ccccc3c1c1[nH]c3ccccc3c21`, the growth in assay [1] is 63.5%; in assay [2] it was 78.3%; in assay [3] it was 25.6%; in assay [4] it was 67.8%; in assay [5], -2.6% (active); in [6] it was 26.4%. Further, the growth was 85.5% in assay [7], 30.9% in [8] and -81.3% (active) in assay [9].
On to `CCCC(=O)NC(c1ccc2c(c1)OCO2)c1ccc2cccnc2c1O` (stereo not drawn), for which the growth in assay [1] is 24.1%; in [2] it was 12.2%; in [3] it was 25.9%; in assay [4] it was 20.4%; in assay [5], 31.4%; in assay [6] it was -4.35% (active). For the same molecule, the growth in assay [7] was 20.8%; in [8], 19.8%; in assay [9] it was 8.58% (active).
`C=C1CC[C@@H]2[C@](C)(COC(C)=O)[C@H](OC(C)=O)CC[C@@]2(C)[C@@H]1CC(Sc1ccccc1)C1=CCOC1=O` (stereo partly drawn): the growth in [1] is 24.5%; in [2], -9.88% (active); in assay [3], 67.1%; in assay [4], -18.2% (active); in assay [5], 24.5%; in assay [6] it was -80.6% (active). The growth was 26.6% in assay [7], -31.2% (active) in assay [8] and -68.1% (active) in assay [9].
Regarding `CCCCN1C(=O)/C(=c2\sc3n(c2=O)C2C(NN=3)N(CC)C(=O)N2CC)c2ccccc21` (stereo not drawn), the growth was 25% in assay [1]; 51.1% in assay [2]; 52.9% in assay [3]; 18% in assay [4]; 26.8% in assay [5]; -15.2% (active) in assay [6]. Moreover, the growth in assay [7] was 7.06% (active); in [8] it was 22.1%; in assay [9], 1.59% (active).
Turning to `CC(C)NC1CCC(Nc2ccnc3cc(Cl)ccc23)CC1` (stereo not drawn), the growth is 101% in [1]; 83.6% in assay [2]; 88.2% in assay [3]; 78.1% in [4]; 46.8% in assay [5]; 78.5% in [6]. Further, the growth was 91.1% in assay [7], 90.4% in assay [8] and 69.3% in assay [9].
As to `O=C(N/N=C/c1ccc(F)cc1)c1ccc(C(F)(F)F)nc1Nc1cccc(C(F)(F)F)c1`, the growth in assay [1] is 11.3%; in assay [2], 9.45% (active); in assay [3] it was -14.5% (active); in assay [4] it was -14.1% (active); in assay [5] it was -25.2% (active); in assay [6], -15.9% (active). For the same molecule, the growth was -10.9% (active) in assay [7], -29.7% (active) in [8] and 7.69% (active) in [9].
On to `Brc1ccc2[nH]cc(-c3nonc3-c3c[nH]c4ccccc34)c2c1`, for which the growth was 45.2% in [1]; 66.7% in [2]; 30.9% in [3]; 43.4% in assay [4]; 32.1% in [5]; 13.6% in assay [6]. Besides, the growth in [7] is 35.9%; in assay [8] it was 67.3%; in assay [9], 36.3%.
Consider `COC(=O)c1cc(-c2ccc(OC)cc2)[nH]c1N/N=C/c1c(Cl)cccc1Cl`, for which the growth is 46.1% in [1]; 38.1% in assay [2]; 36.1% in assay [3]; -42.5% (active) in assay [4]; 47.4% in assay [5]; 10.5% in assay [6]. Further, the values for the growth in assay [7], in assay [8] and in [9] were 5.26% (active), -14% (active) and -23.9% (active), respectively.
Take `Cc1cccc(Cl)c1NC(=O)c1ccc2nc(NC(=O)NCCN(C)C)sc2c1`: the growth was 103% in assay [1]; 100% in assay [2]; 101% in assay [3]; 60.3% in assay [4]; 64.1% in assay [5]; 77.5% in assay [6]. Further, the growth in assay [7] is 102%; in assay [8], 87.7%.
On to `Oc1c(Cl)cc(Cl)c2ccc(Cn3cc(-c4cc(F)cc(F)c4)nn3)nc12`, for which the growth in assay [1] is 92.3%; in assay [2] it was 95.1%; in assay [3], 111%; in assay [4], 98.9%; in [5], 29%; in assay [6] it was -38.7% (active). The growth in [7] was 102%; in assay [8], 95.6%; in assay [9] it was 70.4%.
For `COc1cccc(NC(=O)Cn2cc(CN3CCN(c4ccnc5cc(Cl)ccc45)CC3)nn2)c1`, the growth in assay [1] is 95%; in [2], 81.6%; in [3], 91.2%; in assay [4], 71.6%; in assay [5], 41.2%; in [6] it was 80.6%. The growth in assay [7] is 87.9%; in [8], 99.2%; in assay [9], 112%.
In the case of `CCC(=C(c1ccc(OCCN2CCCC2)cc1)c1ccc(OCCN2CCCC2)cc1)c1ccc(Cl)cc1`, the growth is 77.1% in [1]; 105% in assay [2]; 20% in assay [3]; 60.2% in assay [4]; 38.7% in [5]; 23.5% in assay [6]. For the same molecule, the growth in assay [7] was -28% (active); in assay [8] it was -94.2% (active).
`O=C(NCc1ccccc1)Nc1ccccc1CNc1nc(Nc2ccc(OCCN3CCCC3)cc2)ncc1Cl`: the growth is 85.4% in assay [1]; 109% in [2]; 109% in assay [3]; 86.2% in assay [4]; 83.8% in assay [5]; 108% in [6]. For the same molecule, the figures for the growth in assay [7], in [8] and in assay [9] were 97.5%, 46.7% and 112%, respectively.
Turning to `N#Cc1c(-c2ccc(Cl)cc2)nc(NN=Cc2cccc(O)c2)nc1N1CCOCC1`, the growth in assay [1] is 100%; in assay [2] it was 92.9%; in assay [3], 86.3%; in [4], 87.8%; in assay [5] it was 63.3%; in [6], 74.8%. Besides, the growth in assay [7] was 72.7%; in assay [8], 64.3%; in assay [9], 85.7%.
With `COc1ccc(C(=O)Nc2cccc(C3CC(=O)c4c(cc(OC)c(OC)c4OC)O3)c2)cc1` (stereo not drawn), the growth in assay [1] is 35.2%; in [2] it was 25%; in [3], 37.8%; in assay [4] it was 14.1%; in assay [5], 34.3%; in assay [6] it was -37.1% (active). Besides, the growth in [7] was 28.5%; in assay [8], 13.8%; in [9], -5% (active).
Consider `O=C(NCCCCNC(=O)OCc1ccc2c(Cl)cc(Cl)c(O)c2n1)OCc1ccc2c(Cl)cc(Cl)c(O)c2n1`, for which the growth is 24.6% in assay [1]; 8.33% (active) in assay [2]; 34.3% in assay [3]; 9.48% (active) in assay [4]; 48.5% in assay [5]; -2.86% (active) in assay [6]. Besides, the growth in assay [7] is 14.8%; in assay [8] it was 70.7%; in assay [9], 96.3%.
As to `C=CCn1c(SCC(=O)NCc2cc(C)c(O)c(C)c2)nc2ccc(Cl)cc2c1=O`, the growth was 101% in assay [1]; 87.2% in assay [2]; 97% in assay [3]; 101% in assay [4]; 82.2% in assay [5]; 94.1% in assay [6]. For the same molecule, the figures for the growth in assay [7], in assay [8] and in assay [9] were 106%, 92.5% and 116%, respectively.
